Publication PMC4336329 (PLoS ONE, 2015)
About 14,000 (4.5%) of roughly 310,000 compounds showed an effect of 50% or more. The effect is printed as a negative number. For the sample, strong results were picked, then their nearest neighbours and some compounds at random.

These molecules were tested against human ether-à-go-go-related gene (hERG) potassium channel (human, UniProt Q12809) (assay: primary screen, population patch clamp on CHO cells stably expressing hERG; higher = less effect of the substance).
human ether-à-go-go-related gene (hERG) potassium channel, sequence (Q12809 whole entry, looked up): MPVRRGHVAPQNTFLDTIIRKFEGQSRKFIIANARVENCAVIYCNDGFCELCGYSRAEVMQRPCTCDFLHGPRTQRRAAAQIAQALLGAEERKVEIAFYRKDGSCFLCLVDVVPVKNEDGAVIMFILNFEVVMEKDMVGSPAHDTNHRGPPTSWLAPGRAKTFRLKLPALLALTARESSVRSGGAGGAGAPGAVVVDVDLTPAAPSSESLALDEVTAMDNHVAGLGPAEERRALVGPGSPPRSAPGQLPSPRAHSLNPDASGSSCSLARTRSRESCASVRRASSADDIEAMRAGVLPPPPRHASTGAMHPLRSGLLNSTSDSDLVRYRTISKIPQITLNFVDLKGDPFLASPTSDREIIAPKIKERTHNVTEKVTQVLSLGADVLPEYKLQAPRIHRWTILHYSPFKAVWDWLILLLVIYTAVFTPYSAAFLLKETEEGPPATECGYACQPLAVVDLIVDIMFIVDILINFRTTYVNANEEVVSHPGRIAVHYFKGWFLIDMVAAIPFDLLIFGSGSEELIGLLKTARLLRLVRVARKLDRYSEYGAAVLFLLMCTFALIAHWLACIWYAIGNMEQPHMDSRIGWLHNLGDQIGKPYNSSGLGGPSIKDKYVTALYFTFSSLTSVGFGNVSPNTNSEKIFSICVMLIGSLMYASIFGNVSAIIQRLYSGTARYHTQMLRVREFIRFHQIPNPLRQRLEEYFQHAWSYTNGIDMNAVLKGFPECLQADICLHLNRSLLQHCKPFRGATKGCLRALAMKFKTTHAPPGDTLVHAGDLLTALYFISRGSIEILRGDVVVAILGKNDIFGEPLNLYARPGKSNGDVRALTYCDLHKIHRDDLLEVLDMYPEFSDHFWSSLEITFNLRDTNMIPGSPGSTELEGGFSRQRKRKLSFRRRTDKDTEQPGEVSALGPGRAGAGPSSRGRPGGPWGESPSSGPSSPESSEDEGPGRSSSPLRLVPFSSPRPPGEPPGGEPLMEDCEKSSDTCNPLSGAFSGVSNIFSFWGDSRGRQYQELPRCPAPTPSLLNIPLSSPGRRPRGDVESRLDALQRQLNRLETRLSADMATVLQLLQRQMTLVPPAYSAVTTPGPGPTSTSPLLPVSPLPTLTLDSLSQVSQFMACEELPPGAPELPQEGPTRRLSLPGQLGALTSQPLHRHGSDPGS
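Note: peak tail current of the secondary pulse compared with the same well before compound.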

Compound	hERG current change (%, negative = inhibition) at 10uM [%]
CCOC(=O)C1(Cc2ccc(OC)cc2)CCN(C(=O)c2csc(C)n2)CC1	2.99
Cc1ccc(NC(=O)COC(=O)CCc2ccccc2)c(Cl)c1	27.1
N#Cc1ccccc1Oc1ccc(S(=O)(=O)N2CCCCC2)cn1	-79.6
OCCC1CN(Cc2ccccc2OC2CCCC2)CCN1Cc1ccsc1 (centres unmarked)	-68.7
Cc1ccc(CC(=O)Nc2cccc([N+](=O)[O-])c2)cc1	15.8
O=C(Cc1ccc(S(=O)(=O)N2CCOCC2)s1)N1CCN(c2cccc(C(F)(F)F)c2)CC1	-31.7
C=CCNC(=O)c1onc(CSc2ccc(F)c(F)c2)c1C(=O)NCC=C	-64.5
CCn1c(=O)[nH]c(=O)c2c(N)c(C(=O)c3ccccc3OC)sc21	-15.2
COC(=O)c1oc2ccc(Br)cc2c1NC(=O)CN1CCN(C)CC1	-62.3
COc1ccc(C(=O)c2c3ccc(OC)cc3[n+]([O-])n2Cc2ccc(C(N)=O)cc2)cc1	-42
CC1(C)CC(=O)C(C=NCCN2CCN(C3CC(=O)N(c4ccc(F)cc4)C3=O)CC2)=C(O)C1 (centres unmarked)	6.86
COc1ccc(OCCOCCOc2ccc(C)cc2[N+](=O)[O-])cc1	-22.4
CCOc1ccc(C2c3[nH]c4ccccc4c3CCN2CCCn2cccn2)cc1 (centres unmarked)	-68.7
Cc1cccc(C)c1OCCNC(=O)OCc1ccccc1	-6.74
Cc1ccc2c(c1)Sc1ccccc1CC2=O	-20.9
Cc1ccc(NN2C(=O)C=CC2=O)cc1	0.632
O=C(NC1CCCCC1)c1ccc(S(=O)(=O)c2ccccc2Cl)c([N+](=O)[O-])c1	1.94
CN1CCc2c(sc3c2C(=O)NC(/C=C\c2ccccc2)N3)C1 (centres unmarked)	-58.6
Cc1cccc(CN2CCOCCS2(=O)=O)c1	10.2
CCn1c(SCC(=O)Nc2ccccc2)nnc1-c1cccs1	-70.8

Compound	hERG current change (%, negative = inhibition) at 10uM [%]
c1ccc(CCNc2ncnc3c2cnn3-c2ccccc2)cc1	-40.5
CCOC(=O)/C=C/C(=O)Nc1ccc(S(=O)(=O)N(C)c2ccccc2)cc1	-2.23
COc1cc(OC)cc(C(=O)NC2CCSC2=O)c1 (centres unmarked)	-5.55
CCC(=O)c1ccc(OCC(=O)OCC(=O)N2c3ccccc3NC(=O)C2(C)C)cc1	2.82
NNC(=O)CSc1nnc(-c2ccccc2)n1-c1ccccc1	8.61
NC(=O)Cc1ccc(C(=O)c2ccccc2)s1	7.3
O=C(NCC1CCCO1)c1ccc(Cl)c(S(=O)(=O)Nc2ccccc2)c1 (centres unmarked)	2.86
Cc1ccc(SCc2cc(=O)c3c(=O)n(-c4ccccc4)[nH]c3[nH]2)cc1	7.34
Cc1cc(OCC(=O)NNC(=O)CCc2ccccc2)ccc1Br	17.6
CC(=O)c1cccc(CN2CCC(n3nccc3NC(=O)c3ccc4c(c3)OCO4)CC2)c1	-7.62
Cc1csc(SCC(=O)NC2CCCCC2)n1	-1.79
CC(C)c1nc(=S)n(-c2ccccc2)[nH]1	17.5
O=C(CSc1nnc(CNC(=O)c2ccco2)o1)c1ccccc1	4.14
O=C(c1ccncc1)N1CCN(C(=O)c2cccs2)CC1	6.46
NC[C@H]1O[C@H](O[C@H]2[C@H](O)[C@@H](O[C@H]3O[C@H](CO)[C@@H](O)[C@H](N)[C@H]3O)[C@H](N)C[C@@H]2N)[C@H](N)C[C@@H]1O.O=S(=O)(O)O	4.47
CCOC(=O)c1nc(C)sc1-c1ccnn1S(=O)(=O)c1cccc(Cl)c1	-22.5
CCOc1ccc(NC(=O)N(CCC(C)C)C2CCN(C(C)=O)CC2)cc1	-9.87
CNS(=O)(=O)c1ccc(NC(=S)Nc2ccc3c(c2)OCO3)cc1	8.16
Cc1cccc(OCC(=O)N(Cc2ccc(C)o2)C2CCS(=O)(=O)C2)c1 (centres unmarked)	-42.6
O=C(c1ccc(N2CCOCC2)c([N+](=O)[O-])c1)N1CCN(Cc2ccccc2)CC1	-66.9

Compound	hERG current change (%, negative = inhibition) at 10uM [%]
Cn1c(=O)c2c(nc(Br)n2CC(=O)c2cccs2)n(C)c1=O	-6.03
Fc1ccc(N2CCN(Cc3cc4c(cc3Br)OCO4)CC2)cc1	7.74
CC(=O)Nc1cc(C(=O)N2CCc3ccccc3C2)ccc1Sc1ccc(F)cc1	-55.4
CCN(CC)c1ccc(NC(=O)CCc2nnc3ccc(N4CCCCC4)nn23)c(C)c1	-12.8
Cc1ccccc1N1CCN(C2CCCN(C(=O)CCN3CCCO3)C2)CC1 (centres unmarked)	-0.397
Cc1ccc(C(=O)Nc2nnc(S(=O)(=O)N3CCC(C)CC3)s2)cc1	21.8
O=C1CCCN1CCCNc1ncnc2c1[nH]c1ccc(Cl)cc12	-29.4
COc1cccc(-n2nc(C(=O)O)c3ccccc3c2=O)c1	6.72
COC(=O)C1=NN(C(=O)c2ccc(C)cc2)C(O)(c2ccc(Cl)cc2)C1 (centres unmarked)	-31.2
O=C1COc2ccc(S(=O)(=O)Nc3ccc4c(c3)OCO4)cc2N1	19.4
Cc1nc2ccccc2c2oc(C(=O)NCCCN3CCCC(C)C3)cc12 (centres unmarked)	-19
O=[N+]([O-])c1ccc(S(=O)(=O)Nc2ccc3c(c2)OCCO3)cc1	3.95
Cn1c(Sc2ccc(C(F)(F)F)cc2[N+](=O)[O-])nnc1-c1ccccc1	-62.8
N#CCCN(Cc1cccnc1)C(=O)Nc1cccc(Cl)c1	-10.9
Cc1nccn1CC(O)COc1ccc([N+](=O)[O-])cc1 (centres unmarked)	-66.2
COc1ccccc1NC(=O)c1ccc(N2CC3CC(C2)c2cccc(=O)n2C3)c(NC(=O)c2cccnc2)c1 (centres unmarked)	6.33
COC(=O)Cc1ccc(O)c(N)c1	9.82
Cc1ccccc1Nc1nc(-c2sc(NC(=O)c3ccco3)nc2C)cs1	23.6
O=C(NCc1ccccc1)/C(=C/c1cccc([N+](=O)[O-])c1)NC(=O)c1ccco1	-61.2
